Screens (PubChem BioAssay)
IP6K1 inhibitor: blocks human inositol hexakisphosphate kinase 1; 140,000 tested, 0.81% active; Q92551; activity change, % (series mostly up to about 58 µM); IP6K1 kinase, ADP-Glo luminescence, 2 h; hits give low values; in the data active = activity change below about -25%; note: % is set by controls: 0 for no effect and ±100 for the full control effect
Target sequence (Q92551 whole entry, looked up): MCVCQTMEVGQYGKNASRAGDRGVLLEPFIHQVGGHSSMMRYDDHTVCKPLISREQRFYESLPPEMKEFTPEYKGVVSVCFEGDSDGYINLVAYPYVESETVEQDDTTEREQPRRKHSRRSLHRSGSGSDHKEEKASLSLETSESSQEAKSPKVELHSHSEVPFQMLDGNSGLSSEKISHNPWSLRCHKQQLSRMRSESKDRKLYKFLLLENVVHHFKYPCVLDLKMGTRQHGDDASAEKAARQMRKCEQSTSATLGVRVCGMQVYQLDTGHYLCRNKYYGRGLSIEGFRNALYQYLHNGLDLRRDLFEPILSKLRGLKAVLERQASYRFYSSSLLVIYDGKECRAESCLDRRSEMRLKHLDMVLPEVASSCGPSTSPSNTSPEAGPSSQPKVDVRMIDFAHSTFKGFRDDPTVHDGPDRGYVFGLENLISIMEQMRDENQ
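ADP-Glo luminescence measures ADP made by human IP6K1 during a 2 h RT reaction with ATP/IP6 (mix at 1.3 mM/130 uM); top library doses 57.5 and 19.1 uM final.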
KDM5B inh: KDM5B demethylase inhibition; Potency, µM (titrated, usually from 57.7 µM), most hits filed as inhibitors; AID 1347165; 220,000 tested, 2.6% active; Q9UGL1; KDM5B demethylase, FDH-coupled NADH fluorescence (FDH is formaldehyde dehydrogenase); note: potency is the fitted concentration of half-maximal effect; 0% is about no effect; nearly all actives have a fitted effect of over 70% in size
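Compound dilutions met 200 nM (final) KDM5BΔAP for 10 min at room temperature before substrate addition. The substrate mix held 12.5 µM H3K4me3 with cofactors 25 µM α-ketoglutarate and 50 µM Fe²⁺. NADH signal gain over 30 min defined activity.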
SNCA viab count: counter-screen for SNCA expression inhibitors: cell viability | HEK-293-SNCA-luc viability, GF-AFC fluorescence, 24 h | Potency, µM (titrated, usually from 57.1 µM), without a hit: top-dose activity change, negative = cytotoxicity, most hits filed as cytotoxic | 150,000 tested, 0.12% active;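 note: potency is the fitted concentration of half-maximal effect; 0% = DMSO-treated cells and -100% = medium-only wells without cells; nearly all actives have a fitted effect of over 30% in size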
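Cytotoxicity counterscreen: after 24 h compound treatment of genome-edited SNCA-luciferase HEK-293 cells, live-cell protease substrate GF-AFC read by fluorescence after 30 min; activity scaled between DMSO (0%) and medium-only (-100%), curves Hill-fitted.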
SNCA expr inh: inhibitors of alpha-synuclein (SNCA) gene expression; HEK-293 SNCA-luciferase knock-in, luminescence, 24 h; Potency, µM (doses to about 57.2 µM), without a hit: top-dose activity change, negative = inhibition, usual class: inhibitors; 140,000 tested, 0.17% active; AID 1671194;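 note: potency is the fitted concentration of half-maximal effect; plate controls were DMSO cells for no effect and cell-free wells for full effect; nearly all actives have a fitted effect of over 45% in size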
The depositor's hits bear a star; i = inactive; ? = inconclusive; . = not tested or not shown; ! = not confirmed by another sample; [ ] = another dose, or the depositor's remark. Sampled rows, rich in hits. Any-hit rate of the full collection: about 2.9%. Unless noted, calls come from the whole dose curve; as a rule, active = well fitted curve in the direction sought with a large enough effect; inconclusive = small, poorly fitted or top-dose-only effect, or another doubt; inactive = no such curve, though single readings can be large; an effect the other way counts as inactive or inconclusive.

SMILES	IP6K1 inhibitor	KDM5B inh	SNCA viab count	SNCA expr inh
c1cncc(C2=NOC3(CCN(C4CCCCC4)CC3)C2)c1	5.1	i	?	8.8%[87.6 µM]
O=C(c1ccc(F)cc1)N1C[C@@H]2C[C@H](C1)c1ccc(-c3cncnc3)c(=O)n1C2	0.1	39.8µM*	1.6%[87.6 µM]	21.8%[87.6 µM]
COc1cc2c(cc1OCc1ccccc1)NC(=O)C21CCN(c2ncc(F)cn2)CC1	-16.8	31.6µM*	-20.7%[87.6 µM]	-2.9%[87.6 µM]
Cc1nc(-c2cccs2)cc([C@H]2CN3CC[C@H]2C[C@@H]3CO)n1	8.0	35.5µM*	-24.8%[87.6 µM]	3.55µM*
COc1ccc(-c2cc([C@H]3CN4CC[C@H]3C[C@@H]4CNC(=O)c3cccs3)nc(C)n2)cc1OC	10.2	28.2µM*	0.0%	31.5%
CN1CCC(N2C[C@@H]3C[C@H](C2)c2ccc(-c4ccc(OC(F)(F)F)cc4)c(=O)n2C3)CC1	-2.5	?	0.3%	-3.0%
O=C(O)C1=NOC2CN(Cc3cccnc3)CC12 (configuration not stated)	2.3	39.8µM*	-4.3%[87.6 µM]	12.8%[87.6 µM]
CN1CCN(C(=O)Cc2c[nH]c3ncc(-c4ccccc4F)cc23)CC1	-13.4	35.5µM*	6.9%[87.6 µM]	6.3%[87.6 µM]
CC(C)c1ccc(NC(=O)OC[C@H]2C[C@@H]3CCN2C[C@@H]3c2cc(C3CCCC3)nc(-c3ccncc3)n2)cc1	1.7	i	?	?
Cc1nc(-c2ccc(C(F)(F)F)cc2)cc([C@H]2CN3CC[C@H]2C[C@@H]3CNC(=O)CCCC(=O)O)n1	2.9	i	5.1%	-25.2%
COc1ccc(-c2cc([C@H]3CN4CC[C@H]3C[C@@H]4CNC(=O)CSCC(=O)O)nc(C)n2)cc1OC	-3.5	31.6µM*	-17.9%	12.8%
FC(F)(F)CN1C2CCC1CN(c1cnc3ccccc3c1)C2	3.7	100µM*	-4.6%	3.4%
COc1cc2c(cc1OCc1ccccc1)NC(=O)C21CCN(C(=O)c2ccccc2)CC1	-13.8	i	-20.4%	-13.4%
COc1cc2c(cc1OCC1CC1)NC(=O)C21CCN(c2ncc(F)cn2)CC1	-24.3	i	-1.4%[87.6 µM]	-25.0%[87.6 µM]
COc1ccc([C@@H]2CN(C(=O)C(=O)c3ccco3)[C@@H]3C4CCN(CC4)[C@@H]32)cc1	3.9	i	2.1%	9.1%
OCC1CN(c2ncccn2)CC12CCNCC2 (configuration not stated)	12.5	31.6µM*	0.1%	8.3%
COc1ccccc1CCC(=O)N1CCC2(CC1)NCc1ccccc1-n1ccnc12	31.8	i	-8.8%	10.5%
O=C(c1ccccc1)N1C[C@@H]2C[C@H](C1)c1ccc(-c3cncnc3)c(=O)n1C2	-6.2	39.8µM*	-0.2%[87.6 µM]	1.0%[87.6 µM]
CC(=O)N1CCC2(CC1)C(=O)NN=C2c1cccnc1	4.8	i	8.6%[87.6 µM]	-6.1%[87.6 µM]
COc1cc2c(cc1Oc1ccccc1)NC(=O)C21CCN(C(=O)c2cnccn2)CC1	-14.5	i	-5.7%[87.6 µM]	-2.0%[87.6 µM]
CCOC(=O)[C@H]1CN([S+](C)(=O)[O-])[C@]2(C)C(=O)Nc3ccccc3[C@H]12	-7.7	.	.	.
O=C1CO[C@H]2CN(Cc3ccco3)C[C@H]2N1Cc1cccnc1	-3.1	i	-2.8%[87.6 µM]	10.1%[87.6 µM]
CCCS(=O)(=O)NC[C@H]1C[C@@H]2CCN1C[C@@H]2c1cc(-c2ccc(OC)c(OC)c2)nc(C)n1	8.7	25.1µM*	-4.9%	-9.5%
O=C(c1ccccc1)N1C[C@@H]2C[C@H](C1)c1c(-c3cncnc3)ccc(=O)n1C2	-5.1	?	-0.4%[87.6 µM]	-19.2%[87.6 µM]
CC(=O)N1CCC2(C1)N=C(c1cccnc1)C(=O)N2 (configuration not stated)	0.8	35.5µM*	10.1%[87.6 µM]	7.1%[87.6 µM]
SMILES	IP6K1 inhibitor	KDM5B inh	SNCA viab count	SNCA expr inh
CN1CCN(C(=O)Cc2c[nH]c3ncc(-c4ccsc4)cc23)CC1	-11.6	39.8µM*	12.3%[87.6 µM]	4.4%[87.6 µM]
Cc1[nH]nc2ccc(-c3cncc(OC[C@@H](N)Cc4c[nH]c5ccccc45)c3)cc12	4.6	.	19.2µM*!	0.108µM*
C[C@]12CCC(=O)C=C1CC[C@@H]1[C@H]3CC[C@](C)(O)[C@@]3(C)CC[C@@H]12	21.9	.	?	-15.5%[87.6 µM]
O=C(c1ccccc1)N1C[C@@H]2C[C@H](C1)c1c(/C=C/c3ccc(Cl)cc3)ccc(=O)n1C2	-3.0	35.5µM*	-12.0%[87.6 µM]	-26.0%[87.6 µM]
Cc1nc(-c2cccs2)cc([C@H]2CN3CC[C@H]2C[C@@H]3CNC(=O)c2ccc(C(F)(F)F)cc2)n1	5.2	i	-6.9%	-30.8%
CN(C)CC(=O)Nc1ccc2n(c1=O)C[C@H]1C[C@@H]2CN(C(=O)c2ccc(F)cc2)C1	-4.9	i	3.4%[87.6 µM]	-11.8%[87.6 µM]
Cc1nc(-c2ccc(N(C)C)cc2)cc([C@H]2CN3CC[C@H]2C[C@@H]3COC(=O)NC(C)C)n1	-8.9	28.2µM*	-11.6%	-16.5%
O=c1oc2ccccc2c(O)c1Cc1c(O)c2ccccc2oc1=O	-25.1*	.	-10.6%[23.9 µM]	-1.9%[25.6 µM]
COCCO[C@H]1COCCN(C2CCOCC2)C1	3.6	i	-6.0%[87.6 µM]	-9.8%[87.6 µM]
